Experimental data reported in the antibiotic and cytotoxicity screens of Wong et al. (2023).
Out of some 39,000 compounds screened, about 3,300 (8.5%) were called active. The list comes from a sample in which actives are over-represented; it also holds similar structures and randomly drawn compounds.

The molecules below were run on HepG2 (assay: cytotoxicity call (relative viability < 0.9)). Settings: 10 µM.
In the case of Cc1ccc(-c2cnc3c(c2)C(=O)N([C@H](C)CO)C[C@H](C)[C@@H](CN(C)C(=O)Cc2ccncc2)O3)cc1, the cytotoxicity call is reported as “inactive”. In the case of Cc1ccc(S(=O)(=O)Nc2ccc3c(c2)CC(=O)N([C@H](C)CO)C[C@H](C)[C@H](CN(C)Cc2ccc(-c4ccccc4)cc2)O3)cc1, the cytotoxicity call is reported as “active”. For CNC[C@@H]1Oc2ccc(NC(=O)CCN3CCOCC3)cc2CC(=O)N([C@H](C)CO)C[C@H]1C, the cytotoxicity call was “inactive”. C[C@@H]1CCCCO[C@H](CN(C)CC2CCCCC2)[C@@H](C)CN([C@H](C)CO)C(=O)c2cc(NC(=O)Nc3ccc4c(c3)OCO4)ccc2O1 was tested, and the cytotoxicity call was “inactive”. In the case of C[C@@H]1CN([C@@H](C)CO)C(=O)c2cc(NC(=O)Nc3ccc(C(F)(F)F)cc3)ccc2O[C@@H]1CN(C)Cc1ccc(C(F)(F)F)cc1, the cytotoxicity call is reported as “active”. For Cc1noc(C)c1NC(=O)N(C)C[C@@H]1Oc2c(NC(=O)c3ccc(-c4nccs4)cc3)cccc2C(=O)N([C@@H](C)CO)C[C@@H]1C, the cytotoxicity call was “inactive”. In the case of C[C@@H]1CCCCO[C@H](CN(C)S(=O)(=O)c2cccs2)[C@H](C)CN([C@@H](C)CO)C(=O)c2cc(NC(=O)CCC(F)(F)F)ccc2O1, the cytotoxicity call is reported as “inactive”. For O.OCC1OC(OC2C(CO)OC(O)C(O)C2O)C(O)C(O)C1O (stereo not given), the cytotoxicity call was “active”. With COc1ccc(S(=O)(=O)N(C)C[C@@H]2OCCCC[C@H](C)Oc3ccc(NC(=O)C4CCCCC4)cc3C(=O)N([C@H](C)CO)C[C@H]2C)cc1 the cytotoxicity call was “inactive”. In the case of C=CCOC(=O)N(C)C[C@H]1OCCCC[C@H](C)Oc2ccc(NC(=O)Nc3ccccc3)cc2C(=O)N([C@@H](C)CO[Si](C)(C)C(C)(C)C)C[C@H]1C, the cytotoxicity call is reported as “active”. In the case of Cc1ccc(S(=O)(=O)N(C)C[C@@H]2Oc3ccc(NC(=O)Cn4cnnn4)cc3C(=O)N([C@H](C)CO)C[C@@H]2C)cc1, the cytotoxicity call is reported as “inactive”. With CC(C)C#Cc1ccc2c(c1)O[C@@H](CN(C)C(=O)Cc1ccccn1)[C@@H](C)CN([C@@H](C)CO)S2(=O)=O the cytotoxicity call was “inactive”. In the case of C[C@@H]1CN([C@H](C)CO)C(=O)c2cc(NC(=O)Nc3ccc(C(F)(F)F)cc3)ccc2O[C@H]1CN(C)S(=O)(=O)c1ccc(Cl)cc1, the cytotoxicity call is reported as “active”. With C[C@@H]1CCCCO[C@@H](CN(C)CC2CCCCC2)[C@H](C)CN([C@@H](C)CO)C(=O)c2cc(NC(=O)Nc3cccc4ccccc34)ccc2O1 the cytotoxicity call was “active”. With C[C@@H]1CCCCO[C@H](CN(C)C(=O)Nc2cccc3ccccc23)[C@H](C)CN([C@@H](C)CO)C(=O)c2cc(NS(=O)(=O)c3cn(C)cn3)ccc2O1 the cytotoxicity call was “inactive”. For C[C@H](NC(=O)c1c(N)nn2cccnc12)c1cc2cccc(C#Cc3cnn(C)c3)c2c(=O)n1-c1ccccc1, the cytotoxicity call was “active”. C[C@@H]1CCCCO[C@H](CN(C)C(=O)CCC(F)(F)F)[C@@H](C)CN([C@H](C)CO)C(=O)c2cc(NC(=O)Nc3ccccc3)ccc2O1 was tested, and the cytotoxicity call was “inactive”. Cc1noc(C)c1S(=O)(=O)N(C)C[C@@H]1Oc2ccc(NC(=O)CCCN(C)C)cc2CC(=O)N([C@@H](C)CO)C[C@H]1C was tested, and the cytotoxicity call was “inactive”. With C[C@@H]1CCCCO[C@H](CN(C)S(=O)(=O)c2ccc(Cl)cc2)[C@@H](C)CN([C@@H](C)CO)C(=O)c2cc(NS(=O)(=O)c3ccc(F)cc3)ccc2O1 the cytotoxicity call was “inactive”. In the case of O=C(Nc1cc(C(F)(F)F)cc(C(F)(F)F)c1)Nc1c(Br)cc(Br)cc1-c1nn[nH]n1, the cytotoxicity call is reported as “inactive”. In the case of C[C@@H]1CCCCO[C@@H](CN(C)CC2CCCCC2)[C@H](C)CN([C@@H](C)CO)C(=O)c2cc(NC(=O)Cc3ccccc3)ccc2O1, the cytotoxicity call is reported as “inactive”. In the case of Cn1c(=O)c2[nH]c(Br)nc2n(C)c1=O [listing 2 of 2 here], the cytotoxicity call is reported as “inactive”. For CC(/C=C/C(=O)NO)=C\c1ccccc1OCc1cn(CC[C@@H]2OC(=O)[C@H](Cc3ccccc3)N3CC4=C[C@@H](C5CC5)n5c(=O)n(C)c(=O)n5[C@H]4[C@H]23)nn1, the cytotoxicity call was “inactive”. C[C@@H]1CCCCO[C@@H](CN(C)C(=O)Nc2ccc(F)cc2)[C@H](C)CN([C@H](C)CO)C(=O)c2cc(NC(=O)Nc3ccccc3)ccc2O1 was tested, and the cytotoxicity call was “inactive”. In the case of C[C@H]1CN([C@@H](C)CO)C(=O)Cc2cc(NC(=O)Cc3cn(C)c4ccccc34)ccc2O[C@@H]1CN(C)Cc1ccc(Cl)c(Cl)c1, the cytotoxicity call is reported as “inactive”. C[C@@H]1CN([C@H](C)CO)C(=O)c2cccc(NS(=O)(=O)c3ccccc3)c2O[C@H]1CN(C)Cc1ccc(-c2ccccc2)cc1 was tested, and the cytotoxicity call was “inactive”. For O=C(C[C@@H]1C[C@@H]2c3cc(NS(=O)(=O)c4ccc(F)cc4)ccc3O[C@@H]2[C@@H](CO)O1)NCc1ccc(Oc2ccccc2)cc1, the cytotoxicity call was “inactive”. With CNC(=O)Nc1ccc(S(N)(=O)=O)cc1 the cytotoxicity call was “inactive”. For C[C@@H]1CN([C@H](C)CO)C(=O)c2cc(NC(=O)Nc3ccc(C(F)(F)F)cc3)ccc2O[C@@H](C)CCCCO[C@H]1CN(C)Cc1ccc(C(F)(F)F)cc1, the cytotoxicity call was “active”. COc1ccc(NC(=O)Nc2ccc3c(c2)C(=O)N([C@@H](C)CO)C[C@@H](C)[C@@H](CN(C)C(=O)Cc2ccccc2)OCCCC[C@H](C)O3)cc1 was tested, and the cytotoxicity call was “inactive”. In the case of Cc1ccc(S(=O)(=O)Nc2ccc3c(c2)CC(=O)N([C@@H](C)CO)C[C@H](C)[C@H](CN(C)S(=O)(=O)c2cccs2)O3)cc1, the cytotoxicity call is reported as “inactive”. For Cc1noc(C)c1NC(=O)Nc1ccc2c(c1)C(=O)N([C@H](C)CO)C[C@H](C)[C@H](CN(C)CC1CCCCC1)OCCCC[C@H](C)O2, the cytotoxicity call was “inactive”. With Cc1noc(C)c1S(=O)(=O)Nc1ccc2c(c1)C(=O)N([C@@H](C)CO)C[C@@H](C)[C@H](CN(C)Cc1ccccc1)OCCCC[C@H](C)O2 the cytotoxicity call was “inactive”. For C[C@H](CO)N1C[C@H](C)[C@H](CN(C)Cc2ccc(C(F)(F)F)cc2)Oc2ccc(NC(=O)CCC(F)(F)F)cc2C1=O, the cytotoxicity call was “inactive”. C[C@@H]1CCCCO[C@@H](CN(C)S(=O)(=O)c2ccc(Cl)cc2)[C@@H](C)CN([C@H](C)CO)C(=O)c2cc(NC(=O)CCCCCC(=O)Nc3ccccc3N)ccc2O1 was tested, and the cytotoxicity call was “inactive”. In the case of C[C@H](NC(=O)N(C)C[C@@H]1OCc2ccccc2-c2ccccc2C(=O)N([C@H](C)CO)C[C@@H]1C)c1ccccc1, the cytotoxicity call is reported as “inactive”. For CCC(=O)N[C@@H]1C=C[C@H](CC(=O)OC)O[C@@H]1CO, the cytotoxicity call was “inactive”. With O=C(C[C@H]1CC[C@@H](NC(=O)c2cnccn2)[C@H](CO)O1)NCc1ccccc1F the cytotoxicity call was “inactive”. With C[C@@H]1CN([C@H](C)CO)C(=O)c2cc(NS(=O)(=O)c3ccccc3)ccc2O[C@@H]1CN(C)C(=O)Nc1cccc2ccccc12 the cytotoxicity call was “active”. C[C@@H]1O[C@@H](OC[C@H]2O[C@@H](Oc3c(-c4ccc(O)cc4)oc4cc(O)cc(O)c4c3=O)[C@H](O)[C@@H](O)[C@@H]2O)[C@H](O)[C@H](O)[C@H]1O was tested, and the cytotoxicity call was “inactive”. In the case of C[C@H](CO)N1C[C@H](C)[C@@H](CN(C)C(=O)Nc2ccc(C(F)(F)F)cc2)Oc2ccc(NC(=O)Nc3ccc(C(F)(F)F)cc3)cc2CC1=O, the cytotoxicity call is reported as “active”. With C[C@@H]1CN([C@@H](C)CO)C(=O)c2cc(NC(=O)CCN3CCOCC3)ccc2O[C@@H]1CN(C)Cc1ccncc1 the cytotoxicity call was “inactive”. With C[C@H]1CN([C@@H](C)CO)C(=O)c2cc(NC(=O)C3CC3)ccc2O[C@@H]1CN(C)C(=O)NC1CCCCC1 the cytotoxicity call was “inactive”. In the case of COCC#Cc1ccc2c(c1)O[C@H](CN(C)S(=O)(=O)c1cccc(OC)c1)[C@@H](C)CN([C@@H](C)CO)S2(=O)=O, the cytotoxicity call is reported as “inactive”. COC(=O)CCCCCNc1n[nH]c(=O)[nH]c1=O was tested, and the cytotoxicity call was “inactive”. In the case of C[C@H](CO)N1C[C@H](C)[C@@H](CN(C)C(=O)Nc2cccc3ccccc23)OCCCC[C@H](C)Oc2ccc(NC(=O)Cc3ccccc3)cc2C1=O, the cytotoxicity call is reported as “inactive”. In the case of Cc1c(NC(=O)c2cc3c(s2)CCCC3)cccc1-c1cn(C)c(=O)c(Nc2ccc([C@H]3C(=O)N(C)CCN3C)cc2)n1, the cytotoxicity call is reported as “inactive”. C1CC(N2CCNCC2)C1 was tested, and the cytotoxicity call was “inactive”. With Cn1c(=O)c2[nH]c(Br)nc2n(C)c1=O [listing 1 of 2 here] the cytotoxicity call was “inactive”. With CCCN1C(C)=C(C(=O)OC)[C@@H](c2cccc([N+](=O)[O-])c2)C(C(=O)ON2CCC(c3ccccc3)(c3ccccc3)CC2)=C1C the cytotoxicity call was “active”. In the case of COc1ccc(S(=O)(=O)Nc2ccc3c(c2)C(=O)N([C@H](C)CO)C[C@@H](C)[C@H](CN(C)C(=O)C2CCCCC2)OCCCC[C@@H](C)O3)cc1, the cytotoxicity call is reported as “inactive”. With CC(CN(C)C)CN1c2ccccc2Sc2ccccc21.O=C(O)C(O)C(O)C(=O)O (stereo not given) the cytotoxicity call was “active”. With C[C@@H]1CCCCO[C@H](CN(C)Cc2ccc(C(F)(F)F)cc2)[C@@H](C)CN([C@H](C)CO)C(=O)c2cc(NS(=O)(=O)c3ccc(Cl)cc3)ccc2O1 the cytotoxicity call was “active”. In the case of COc1ccc(CN(C)C[C@H]2Oc3c(NS(=O)(=O)c4cn(C)cn4)cccc3C(=O)N([C@H](C)CO)C[C@@H]2C)cc1, the cytotoxicity call is reported as “inactive”. For CCCN1C[C@@H](C)[C@@H](OC)CN(C)C(=O)c2cc(NS(=O)(=O)c3cn(C)cn3)ccc2OC[C@H]1C, the cytotoxicity call was “inactive”. In the case of COc1ccc(S(=O)(=O)N(C)C[C@@H]2OCCCC[C@H](C)Oc3ccc(NC(=O)NC4CCCCC4)cc3C(=O)N([C@H](C)CO)C[C@@H]2C)cc1, the cytotoxicity call is reported as “inactive”. In the case of C=CCN1C(=O)[C@]2(O[C@H](CCn3cc(CCO)nn3)[C@@H]([Si](C)(C)c3ccc(OC)cc3)[C@@H]2C)c2cc(N3CCC3=O)ccc21, the cytotoxicity call is reported as “inactive”. For C[C@@H]1CCCCO[C@@H](CN(C)C(=O)NC2CCCCC2)[C@H](C)CN([C@@H](C)CO)C(=O)c2cc(NC(=O)c3ccccc3)ccc2O1, the cytotoxicity call was “inactive”. In the case of Cc1ccc(S(=O)(=O)N(C)C[C@@H]2OCCCC[C@@H](C)Oc3ccc(NC(=O)Nc4c(C)noc4C)cc3C(=O)N([C@@H](C)CO)C[C@@H]2C)cc1, the cytotoxicity call is reported as “inactive”. In the case of C[C@@H]1CCCCO[C@@H](CN(C)C(=O)c2ccncc2)[C@@H](C)CN([C@@H](C)CO)C(=O)c2cc(NC(=O)C3CCCCC3)ccc2O1, the cytotoxicity call is reported as “inactive”. CC(C)N1C[C@H](C)[C@@H](CN(C)Cc2ccc(Oc3ccccc3)cc2)Oc2c(NC(=O)c3ccncc3)cccc2C1=O was tested, and the cytotoxicity call was “inactive”. C[C@H]1CN([C@@H](C)CO)C(=O)Cc2cc(NC(=O)Nc3ccc(C(F)(F)F)cc3)ccc2O[C@H]1CN(C)S(=O)(=O)c1ccc(Cl)cc1 was tested, and the cytotoxicity call was “active”. For C[C@@H]1CCCCO[C@H](CN(C)S(=O)(=O)c2cccs2)[C@@H](C)CN([C@@H](C)CO)C(=O)c2cc(NC(=O)c3ccccc3)ccc2O1, the cytotoxicity call was “inactive”. With Cc1noc(C)c1S(=O)(=O)N(C)C[C@H]1OCCCC[C@H](C)Oc2ccc(NS(=O)(=O)c3cn(C)cn3)cc2C(=O)N([C@@H](C)CO)C[C@@H]1C the cytotoxicity call was “inactive”. Cc1cc(C(=O)Nc2cccc3c2O[C@@H](CN(C)C(=O)Nc2ccc4c(c2)OCO4)[C@@H](C)CN([C@@H](C)CO)C3=O)n(C)n1 was tested, and the cytotoxicity call was “active”.
